Results as given in PubChem BioAssay AID1159580 (chemical genetic matrix, 2015).
“And” between values parts separate entries of the source, which are not always exact repeats. Equal entries are not always repeated. Screen size: about 5,500 compounds; about 2,000 (36%) were called active. Another 18% or so got no clear call; they are omitted. No stated cut-off is given here; in the data, active means normalized growth mostly below about 0.91 (no sharp cut-off); inconclusive means no clear call, values can overlap the other calls; inactive means mostly above about 0.92. This is one part of the list.

Test: chemical genetic growth profiling, strain panel (AID 1159580);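 further: tested at 20 µM; growth read once vehicle control cultures reached saturation at 30 °C; 1 = growth at the plate median or of vehicle wells; lower values mean less growth of the strain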
Settings: S. cerevisiae deletion strains, growth OD

Measured: normalized growth

NC1C[C@H]1c1ccccc1 (stereo partly specified)
inactive: locus YAL013W, strain DEP1, active compounds read low 1.01 | locus YAL021C, strain ccr4, active compounds read low 1 | locus YAL026C, strain drs2, active compounds read low 0.985 | locus YAL030W, strain snc1, active compounds read low 0.985 | locus YBL061C, strain skt5, active compounds read low 0.991 | locus YBR009C, strain hhf1, active compounds read low 1 | locus YBR021W, strain FUR4, active compounds read low 0.983 | locus YBR023C, strain chs3, active compounds read low 0.983 | locus YBR171W, strain sec66, active compounds read low 0.978 | locus YBR229C, strain ROT2, active compounds read low 1 | locus YBR231C, strain swc5, active compounds read low 0.98 | locus YBR279W, strain paf1, active compounds read low 0.985 | locus YCL011C, strain gbp2, active compounds read low 0.977 | locus YCL016C, strain dcc1, active compounds read low 0.981 | locus YCL029C, strain bik1, active compounds read low 0.978 | locus YCL069W, strain vba3, active compounds read low 0.992 | locus YCR088W, strain abp1, active compounds read low 0.992 | locus YDL005C, strain med2, active compounds read low 0.953 | locus YDL035C, strain GPR1, active compounds read low 1.01 | locus YDL040C, strain nat1, active compounds read low 0.976 | locus YDL074C, strain BRE1, active compounds read low 0.999 | locus YDL101C, strain DUN1, active compounds read low 1 | locus YDL134C, strain PPH21, active compounds read low 1.01 | locus YDL185W, strain tfp1, active compounds read low 0.985 | locus YDL192W, strain arf1, active compounds read low 0.995 | locus YDR001C, strain nth1, active compounds read low 0.985 | locus YDR069C, strain doa4, active compounds read low 0.98 | locus YDR101C, strain arx1, active compounds read low 0.977 | locus YDR137W, strain rgp1, active compounds read low 0.986 | locus YDR150W, strain NUM1, active compounds read low 1 | locus YDR159W, strain sac3, active compounds read low 0.984 | locus YDR162C, strain NBP2, active compounds read low 1.01 | locus YDR195W, strain ref2 0.974 | locus YDR297W, strain sur2, active compounds read low 1 | locus YDR318W, strain mcm21, active compounds read low 0.972 | locus YDR334W, strain swr1, active compounds read low 0.993 | locus YDR335W, strain msn5, active compounds read low 0.997 | locus YDR388W, active compounds read low 0.979 | locus YDR392W, strain spt3, active compounds read low 0.991 | locus YDR502C, strain sam2, active compounds read low 0.979 | locus YEL003W, strain gim4, active compounds read low 0.993 | locus YEL037C, strain rad23, active compounds read low 0.989 | locus YEL061C, strain CIN8 (second series), active compounds read low 0.977 | locus YEL061C, strain CIN8, active compounds read low 1.01 | locus YER015W, strain faa2, active compounds read low 0.99 | locus YER016W, strain bim1, active compounds read low 1.01 | locus YER110C, active compounds read low 0.989 | locus YER111C, strain swi4, active compounds read low 0.959 | locus YER155C, strain BEM2 (second series), active compounds read low 0.976 | locus YER155C, strain BEM2, active compounds read low 0.995 | locus YER167W, strain BCK2, active compounds read low 1.01 | locus YFR010W, strain ubp6, active compounds read low 1.04 | locus YGL078C, strain dbp3, active compounds read low 0.973 | locus YGL086W, strain mad1, active compounds read low 0.988 | locus YGL167C, strain pmr1, active compounds read low 0.985 | locus YGL173C, strain kem1, active compounds read low 0.991 | locus YGL227W, strain vid30, active compounds read low 0.979 | locus YGL240W, strain doc1, active compounds read low 0.991 | locus YGL248W, strain PDE1, active compounds read low 1 | locus YGL253W, strain hxk2, active compounds read low 0.985 | locus YGR078C, strain PAC10, active compounds read low 0.989 | locus YGR135W, strain pre9, active compounds read low 0.974 | locus YGR229C, strain SMI1, active compounds read low 0.997 | locus YGR252W, strain gcn5, active compounds read low 0.919 | locus YHR013C, strain ard1, active compounds read low 0.962 | locus YHR027C, strain rpn1, active compounds read low 0.995 | locus YHR030C, strain SLT2, active compounds read low 1 and 0.953 | locus YHR079C, strain IRE1 (second series), active compounds read low 0.975 | locus YHR079C, strain IRE1, active compounds read low 0.983 | locus YHR094C, strain hxt1, active compounds read low 0.989 | locus YHR129C, strain ARP1, active compounds read low 1.01 | locus YHR142W, strain chs7, active compounds read low 0.967 | locus YHR200W, strain rpn10, active compounds read low 0.976 | locus YIL066C, strain RNR3, active compounds read low 1.01 | locus YIL073C, strain SPO22, active compounds read low 1.01 | locus YIL125W, strain kgd1, active compounds read low 0.986 | locus YIR030C, strain dcg1, active compounds read low 0.988 | locus YJL092W, strain hpr5, active compounds read low 0.992 | locus YJL095W, strain BCK1 (second series), active compounds read low 1 | locus YJL095W, strain BCK1, active compounds read low 1.01 and 0.965 | locus YJL115W, strain asf1, active compounds read low 0.976 | locus YJL129C, strain trk1, active compounds read low 0.963 | locus YJL134W, strain LCB3, active compounds read low 1 | locus YJL154C, strain vps35, active compounds read low 0.973 | locus YJL164C, strain tpk1, active compounds read low 0.999 | locus YJL166W, strain qcr8, active compounds read low 1.01 | locus YJL168C, strain set2, active compounds read low 0.983 | locus YJL187C, strain SWE1 (second series), active compounds read low 1.01 | locus YJL187C, strain SWE1, active compounds read low 0.992 | locus YJR043C, strain POL32, active compounds read low 0.995 | locus YJR066W, strain TOR1, active compounds read low 0.931
